Compound activity as filed in PubChem.
Compounds with a hit are over-represented: about 7.6% of the library has one in this group of screens.
KB-3-1 tox = qHTS assay for MDR1-selective chemotherapeutics: Primary screen using the parental adenocarcinoma cell KB-3-1 | KB-3-1 viability, CellTiter-Glo ATP luminescence, 72 h | Potency, µM (doses to about 46.1 µM), usual class: cytotoxic | hit rate 1.4% among 400,000 | AID 1347075, 2019; further: potency means the concentration at half of the fitted maximal effect; on the % scale 0 is the no-effect control and ±100 the full control effect; nearly all actives have a fitted effect of over 60% in size
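Using CellTiter-Glo luminescence, growth of non-resistant KB-3-1 adenocarcinoma cells is assessed 72 h after pin-tool compound addition at 37 °C. Normalized responses across the concentration series yield fitted curves.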
MCF10A rerep = A quantitative high throughput screen for small molecules that induce DNA re-replication in MCF 10a normal breast cells; MCF 10A DNA re-replication, Hoechst nuclear intensity, 48 h; Potency, µM (highest dose often 46.1 µM), for the others: at the top dose activity, positive = re-replication, usual class: activators; hit rate 2.9% among 350,000; further: potency means the concentration at half of the fitted maximal effect; % of control where 0% means no effect; nearly all actives have a fitted effect of over 50% in size
KCNH2 3.1 block = qHTS for Inhibitors of KCHN2 3.1: Mutant qHTS. Potassium voltage-gated channel subfamily H member 2, brain isoform KCNH2 3.1 (human). U2OS KCNH2 3.1, thallium flux FluxOr; active compounds read low. activity change, % (tested at about 1.8 µM). hit rate 0.95% among 340,000;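 active means maximum activity change below -70%; inconclusive means maximum activity change from -70% to -50%; inactive means maximum activity change above -50%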;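 further: thallium influx rate constant from kinetic fluorescence after stimulation buffer; on the % scale 0 is the no-effect control and ±100 the full control effect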
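Measured as rate of thallium-driven FluxOr signal in transduced U2OS cells carrying the 3.1 channel, read kinetically for 2 min upon stimulation; values are rate constants scaled to DMSO control wells.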
KB-V1 cytotox = qHTS assay for MDR1-selective chemotherapeutics: Primary screen using the drug-selected MDR subline cells KB-V1 | KB-V1 MDR cells viability, CellTiter-Glo, 72 h | Potency, µM (highest dose often 46.1 µM), hits mostly cytotoxic | hit rate 3.4% among 400,000; further: potency means the concentration at half of the fitted maximal effect; on the % scale 0 is the no-effect control and ±100 the full control effect; nearly all actives have a fitted effect of over 60% in size
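Drug-selected KB-V1 cells, grown in DMEM lacking phenol red with 10% FBS, receive compound titrations; after three days at 37 degrees C, surviving cell ATP is quantified by CellTiter-Glo luminescence and responses normalized and curve-fitted.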
SW480 rereplic = A quantitative high throughput screen for small molecules that induce DNA re-replication in SW480 colon adenocarcinoma cells | Potency, µM (doses to about 46.1 µM), for the others: top-dose re-replication activation, actives largely listed as activators | SW480 DNA re-replication, Hoechst DNA content imaging, 48 h | hit rate 1.8% among 340,000; further: potency means the concentration at half of the fitted maximal effect; % of control where 0% means no effect; nearly all actives have a fitted effect of over 55% in size
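SW480 cells exposed to compounds for 48 hr at 37 C, 5% CO2, then Hoechst-stained 40 min. Nuclear DNA content imaged by fluorescence scanning (405 nm excitation, 500-530 nm emission); re-replication scored as increased high-intensity nuclei.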
KCNH2 WT inh = qHTS for Inhibitors of KCHN2 3.1: Wildtype qHTS; Voltage-gated inwardly rectifying potassium channel KCNH2 (Homo sapiens), Q12809; U2OS, BacMam KCNH2, thallium flux FluxOr; active compounds read low; activity change, % at 1.84 µM; hit rate 0.37% among 340,000; AID 720551, 2013;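 active means maximum activity change below -70%; inconclusive means maximum activity change between -70% and -50%; inactive means maximum activity change above -50%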; further: on the % scale 0 is the no-effect control and ±100 the full control effect
Target sequence (Q12809 whole entry, looked up): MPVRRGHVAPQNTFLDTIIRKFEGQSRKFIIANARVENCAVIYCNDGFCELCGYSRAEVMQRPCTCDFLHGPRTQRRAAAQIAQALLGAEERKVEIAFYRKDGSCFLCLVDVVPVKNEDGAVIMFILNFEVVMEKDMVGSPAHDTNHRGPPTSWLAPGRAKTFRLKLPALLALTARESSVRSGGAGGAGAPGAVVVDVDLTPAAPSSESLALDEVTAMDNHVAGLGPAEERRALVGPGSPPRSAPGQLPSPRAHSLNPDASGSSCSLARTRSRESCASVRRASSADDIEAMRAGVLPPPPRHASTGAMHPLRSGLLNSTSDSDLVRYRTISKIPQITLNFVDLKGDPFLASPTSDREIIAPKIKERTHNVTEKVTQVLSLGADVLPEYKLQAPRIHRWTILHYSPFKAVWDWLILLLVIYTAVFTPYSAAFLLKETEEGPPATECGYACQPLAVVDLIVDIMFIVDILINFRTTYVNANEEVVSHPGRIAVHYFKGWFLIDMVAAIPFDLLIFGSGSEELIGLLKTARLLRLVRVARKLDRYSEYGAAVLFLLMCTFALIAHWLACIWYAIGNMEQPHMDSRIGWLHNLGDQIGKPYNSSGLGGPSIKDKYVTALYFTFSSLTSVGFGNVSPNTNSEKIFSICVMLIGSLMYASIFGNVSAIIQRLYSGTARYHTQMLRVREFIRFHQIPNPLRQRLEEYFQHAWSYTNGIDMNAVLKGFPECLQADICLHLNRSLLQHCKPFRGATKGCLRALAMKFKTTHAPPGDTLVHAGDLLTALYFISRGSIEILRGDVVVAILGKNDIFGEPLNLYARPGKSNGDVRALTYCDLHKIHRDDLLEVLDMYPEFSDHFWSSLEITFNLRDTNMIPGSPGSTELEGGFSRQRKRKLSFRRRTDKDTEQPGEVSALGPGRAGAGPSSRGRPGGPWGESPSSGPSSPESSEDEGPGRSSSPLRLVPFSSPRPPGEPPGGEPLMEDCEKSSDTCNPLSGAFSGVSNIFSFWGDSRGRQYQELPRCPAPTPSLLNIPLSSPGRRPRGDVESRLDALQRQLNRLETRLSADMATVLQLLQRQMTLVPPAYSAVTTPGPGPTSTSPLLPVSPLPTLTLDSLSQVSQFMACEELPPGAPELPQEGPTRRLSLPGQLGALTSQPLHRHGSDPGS
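U2OS cells were transduced with wild-type KCNH2 virus (2.03 x 10^8 / mL) for 4 h at room temperature, then cultured overnight at 37 C. Thallium flux was read with FluxOr dye. Rate constants were normalized to DMSO controls.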
* marks the source's active call; other numbers are inactive results; i = inactive; ? = inconclusive; nt = no result shown; ! = a repeat was not active; [ ] = another dose, or the depositor's remark. Unless noted, the call rests on the fitted dose curve; in most records, active means well fitted curve in the direction sought with a large enough effect; inconclusive means small, poorly fitted or top-dose-only effect, or another doubt; inactive means no such curve, though single readings can be large; an effect the other way counts as inactive or inconclusive.

SMILES	KB-3-1 tox	MCF10A rerep	KCNH2 3.1 block	KB-V1 cytotox	SW480 rereplic	KCNH2 WT inh
COc1ccc(NC(=O)Cn2c(=O)n(-c3ccc(C)c(C)c3)c(=O)c3c(C)c(C)sc32)cc1	i	nt	nt	i	nt	nt
COc1ccccc1N1CCN(CCCCCCOc2ccc(F)cc2)CC1	?	?	?	3.7µM*	?	-11
O=C(CCc1nnc(Cc2c[nH]c3ccccc23)o1)NC(C1CC1)C1CC1	i	-2%	-1	i	4%	-8
CC1=NN(C(=O)c2ccc(Cn3cc(Br)c([N+](=O)[O-])n3)o2)C(O)(C(F)(F)F)C1 (configuration not stated)	i	-2%	3	i	10µM*	-28
CCOC(=O)C1=C(CSc2nc3ccccc3s2)NC(=O)NC1c1ccc(OC)cc1 (configuration not stated)	?	5%	1	16µM*	-2%	-17
COc1ccc(-c2cc(C(=O)Nc3ccc(C(N)=O)cc3)c3ccccc3n2)cc1OC	?	?	0	i	18µM*	3
O=C(c1ccco1)N1CCN(C(c2ccc(Cl)cc2)c2nnnn2Cc2ccccc2)CC1 (configuration not stated)	?	14%	-4	16µM*	-3%	-3
CSc1ccc(NC(=O)C2(C)CCN2C(=O)Cc2ccc(C(C)(C)C)cc2)cc1 (configuration not stated)	?	nt	nt	16µM*	nt	nt
CCOc1ccc(NC(=O)[C@@H]2CCCN2C(=O)c2cccs2)cc1S(=O)(=O)N1CCOCC1	i	-1%	6	i	-5%	-5
COc1cccc(CNc2cccc3cccnc23)c1O	i	30%	-2	i	17%	-4
Cc1nn2c(=O)cc(COC(=O)c3cccs3)nc2s1	i	nt	nt	i	nt	nt
CCN(CC)c1ccc2c(Cl)c(Br)c(=O)oc2c1	?	?	-27	?	?	-33
O=C(c1cccs1)N1CCN(C(=O)c2cn(-c3ccccc3)nc2-c2ccccc2)CC1	i	?	-172*	i	11%	-129*
CC(C)(C)c1ccc(CC(=O)N2CCC2(C)C(=O)Nc2cccc3ccccc23)cc1 (configuration not stated)	i	nt	nt	i	nt	nt
Cc1ccccc1OC(=O)CSc1nnc(-c2ccc(F)cc2)o1	i	nt	nt	i	nt	nt
O=C(/C=C/c1cccnc1)c1cc(F)ccc1O	i	3%	2	i	-16%	8
Cc1cccc(-c2noc(-c3ccc(N4CCN(C)CC4)c([N+](=O)[O-])c3)n2)c1	18µM*	nt	nt	i	nt	nt
Cc1ccccc1C(=O)N1CCN(c2ccc(NC(=S)NC(=O)c3cccs3)cc2)CC1	?	28%	-6	i	?	18
CCOC(=O)Cn1cc(Cl)c(=O)c(Cl)c1	i	8%	-4	i	-1%	-3
Cc1ccc(-n2c(=O)c3ccccc3n(CC(=O)Nc3cccc(C(F)(F)F)c3)c2=O)cc1	i	nt	nt	?	nt	nt
O=C(CNCc1ccccc1)Nc1ccccc1-c1ccccc1	i	23µM*	-2	i	-3%	8
CCN(C(=O)COC(=O)c1ccccc1Oc1ccccc1)c1c(N)n(Cc2ccccc2)c(=O)[nH]c1=O	i	8%	-4	i	4%	-7
Cc1ccc2c(ccc[n+]2CC(=O)c2ccccc2)c1	i	-3%	-8	i	-3%	-3
Cc1cccc2sc(NC(=O)c3ccc(Cl)s3)nc12	i	16µM*	-14	i	-3%	-1
Cc1ccccc1OCC(=O)Nc1ccc(N2CCN(S(C)(=O)=O)CC2)cc1	i	9%	-22	3.7µM*	-1%	-8
SMILES	KB-3-1 tox	MCF10A rerep	KCNH2 3.1 block	KB-V1 cytotox	SW480 rereplic	KCNH2 WT inh
CS(=O)(=O)N1CCCC(C(=O)NCCc2ccccc2)C1 (configuration not stated)	i	?	-5	i	16µM*	0
CCCN1C(=O)/C(=C\c2ccncc2)SC1=Nc1ccccc1	i	?	-3	?	-9%	17
CC(C)C[C@@H](CNCC(=O)[C@H](CC(C)C)NC(=O)c1[nH]cnc1C(=O)N[C@H](CN)CC(C)C)NC(=O)c1nc[nH]c1C(=O)N[C@@H](CC(=O)O)C(=O)O	i	?	-7	i	27%	22
CC(=O)Nc1ccc(S(=O)(=O)Oc2ccc(N3C(=O)C4CCCCC4C3=O)cc2)cc1 (configuration not stated)	?	9%	0	18µM*	-16%	0
CN1C(=O)N(CC(=O)N2CCN(S(=O)(=O)c3ccc(Cl)s3)CC2)C(=O)C12CCCCC2	i	24%	11	15µM*	4%	-3
O=C(COC(=O)CSc1ccc(F)cc1)NCc1ccco1	?	-1%	9	?	11%	4
Nc1cccc(Oc2ccc3c(c2)C(=O)N(CC2CCCO2)C3=O)c1 (configuration not stated)	i	7%	-16	i	-20%	-11
COc1ccc(C(=O)c2oc3ccccc3c2NC(=O)COc2c(C)cc(C)cc2C)cc1	i	nt	nt	i	nt	nt
COc1nc(-c2ccc(C)cc2)ccc1-c1noc(-c2cccnc2)n1	i	21µM*	7	i	-13%	3
Cc1ccc(NC(=O)CN(C)C(=O)Cc2coc3cc(C)c(C)cc23)cc1	i	3%	-13	i	-26%	-13
OCCN=C1CCCc2c1[nH]c1ccc(Br)cc21	1µM*	21%	-2	0.33µM*	-2%[9.22 µM]	1
O=C(Cc1cccs1)Nc1nnc(Cc2ccccc2)s1	i	15%	-5	?	-3%	-5
COc1ccc(OC)c(C(=O)/C=C/c2cccnc2)c1	?	12µM*	-3	?	21µM*	0
COc1ccc(CCNC(=O)c2ccccc2OCc2c(C)noc2C)cc1	i	-4%	12	5.8µM*	-4%	-14
